According to PubChem BioAssay (NCI):
“And” between values parts separate entries of the source, which are not always exact repeats. Equal entries are not always repeated. About 83,000 compounds went through this panel and 20% of them were active in at least one assay; those are over-represented in the sample as a whole.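 The test compound was applied at a single concentration to cells in 96-well plates for 48 hours, and percent growth was recorded.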 The source made the active and inactive calls. How the source made its calls: active means growth percent below 10; inactive means the rest.

Each compound was assayed on T-47D breast (assay: NCI-60 one-dose screen, 48 h (100 = growth as untreated, 0 = no growth, -100 = all killed)). Settings: 10 µM unless noted.
For `C[C@@]12CCCc3coc(c31)C(=O)c1cc3c(cc12)C(=O)C1=C(NCCS1(=O)=O)C3=O`, the growth was -45.9% (active). With `C=CC[PH+](c1ccccc1)c1ccccc1.C=CC[PH+](c1ccccc1)c1ccccc1.[Pt+2].[S-]c1nc2ccccc2[nH]1.[S-]c1nc2ccccc2[nH]1` the growth was -6.06% (active). `Cc1cc[c-]cc1.Fc1c[c-]c(-c2ccccn2)c(F)c1.[Pt+2].c1ccc([PH+](c2ccccc2)c2ccccn2)cc1` was tested, and the growth was 23.5% (inactive). `C#Cc1cccc(Nc2nc(Cl)nc3cc(NC(=O)CF)ccc23)c1` was tested, and the growth was 79.5% (inactive). With `CC[C@H](C)[C@H](NC(=O)c1ncccn1)C(=O)N(C)[C@H](C[C@@H](OC(C)=O)c1nc(C(=O)N[C@@H](Cc2ccccc2)C[C@H](C)C(=O)OC)cs1)C(C)C` the growth was 52.6% (inactive). For `Cc1cc(Br)c([N+](=O)[O-])cc1[N+](=O)[O-]`, the growth was 85.7% (inactive). With `COc1cc(C=C2C(=O)NC(=O)NC2=O)ccc1O` the growth was 101% (inactive). `Oc1cc(N2CC2)c(O)cc1N1CC1` was tested, and the growth was 19.2% (inactive). For `C[C@]12CCc3sc(Nc4ccc(O)cc4)nc3C1=CC[C@@H]1[C@@H]2CC[C@]2(C)C(=O)CC[C@@H]12`, the growth was 10.6% (inactive). `CN1CCc2cc3c(cc2C1O)OCO3` (configuration not stated) was tested, and the growth was 69.3% (inactive) and 102% (inactive). In the case of `N#CC(NC(=O)CCl)=C(Cl)Cl`, the growth is reported as -30% (active). `CC[C@@H](C)C(=O)O[C@H]1[C@H](O)[C@H]2[C@@H](CN3C[C@@H](C)CC[C@H]3[C@@]2(C)O)[C@@H]2C[C@]34O[C@]5(O)[C@@H](OC(=O)[C@@](C)(O)CC)CC[C@@]3(C)[C@@H]5[C@@H](OC(C)=O)[C@@H](OC(C)=O)[C@H]4[C@@]21O` was tested, and the growth was 97.3% (inactive).
